Assay results: ChEMBL document CHEMBL1201862, “PubChem BioAssay data set” (2004)
Among all 390,000 compounds or so, about 910 (0.23%) were called active. Roughly 5% stayed inconclusive and do not appear here. The calls are words filed in the database; no cut-off is given here. This excerpt belongs to a sample that is enriched for actives.

Biological target: T1, Ubiquitin carboxyl-terminal hydrolase 1 (Homo sapiens) (UniProt O94782)
T1 sequence (whole entry): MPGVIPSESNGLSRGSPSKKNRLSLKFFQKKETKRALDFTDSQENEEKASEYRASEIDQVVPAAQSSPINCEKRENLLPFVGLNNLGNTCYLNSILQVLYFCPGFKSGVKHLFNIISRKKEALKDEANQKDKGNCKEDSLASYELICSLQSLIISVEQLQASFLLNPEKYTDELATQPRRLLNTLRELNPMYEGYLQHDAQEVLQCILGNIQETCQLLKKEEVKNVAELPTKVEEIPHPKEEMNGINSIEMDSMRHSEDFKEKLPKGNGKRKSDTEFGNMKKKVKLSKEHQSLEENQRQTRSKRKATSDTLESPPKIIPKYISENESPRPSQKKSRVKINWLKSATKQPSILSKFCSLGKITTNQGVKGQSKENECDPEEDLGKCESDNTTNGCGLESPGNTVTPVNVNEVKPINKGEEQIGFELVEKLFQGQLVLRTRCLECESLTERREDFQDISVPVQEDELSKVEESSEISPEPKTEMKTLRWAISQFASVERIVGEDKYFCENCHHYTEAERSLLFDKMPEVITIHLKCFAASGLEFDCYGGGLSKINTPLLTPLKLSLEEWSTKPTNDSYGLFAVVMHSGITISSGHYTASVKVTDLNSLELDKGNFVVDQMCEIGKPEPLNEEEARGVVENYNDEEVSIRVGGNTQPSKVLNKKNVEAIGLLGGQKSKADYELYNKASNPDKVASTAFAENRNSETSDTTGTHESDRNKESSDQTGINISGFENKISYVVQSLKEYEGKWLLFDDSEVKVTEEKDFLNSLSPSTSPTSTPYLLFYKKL
Assay: Inhibitors of USP1/UAF1: Primary Screen.
Assay type: functional

Structure (SMILES)	Potency
CCn1nc(-c2ccccc2)nc2c(=O)n(C)c(=O)nc1-2	89.1 µM (active)
